Target: Large ribosomal subunit protein uL5 (UniProt P62399)

Listed as a hit, yes:
Large ribosomal subunit protein bL27, P0A7L8
Large ribosomal subunit protein bL31, P0A7M9
Small ribosomal subunit protein uS19, P0A7U3

Target: Small ribosomal subunit protein bS1 (UniProt P0AG67)

Listed as a hit, yes:
Small ribosomal subunit protein uS7, P02359
Small ribosomal subunit protein uS10, P0A7R5
Small ribosomal subunit protein uS11, P0A7R9
Small ribosomal subunit protein uS9, P0A7X3

Reference: PMC12214610
